The record followed here is PubChem BioAssay (NCATS).

Where “and” joins values, the source holds several entries; their conditions need not be identical. Identical values can stand only once. Records with an inconclusive call do not appear. Some structures have more than one record in an assay (separate samples or runs), and their calls can disagree. Calls of active or inactive are those of the source. Unless noted, calls follow the shape of the dose curve; as a rule, active = well fitted curve in the direction sought with a large enough effect; inconclusive = small, poorly fitted or top-dose-only effect, or another doubt; inactive = no such curve, though single readings can be large; an effect the other way counts as inactive or inconclusive.

The target of assay [1] is Cytochrome P450 3A4 (Homo sapiens) (UniProt P08684). The experiment in a line: qHTS Assay for Activators of Cytochrome P450 3A4 (AID 885). Also: nearly all actives have a fitted effect of over 65% in size. Also: potency is read from the fitted curve at half-maximal effect. An outline of the steps:
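Activators are scored by enhanced luminescence from CYP3A4 conversion of luciferin-PPXE (25uM, equal to KM) to luciferin, after 60 min at RT with an NADPH-regenerating system.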

Assay [2] is described as follows: Confirmation and Secondary Assay for Modulators of Hemoglobin Beta Chain Splicing at IVS2 654 locus (AID 910).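 Also: HeLa cells stably carrying EGFP split by mutant beta-globin IVS2-654 intron; % of control where 0% means no effect.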 An outline of the steps:
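HeLa cells stably expressing EGFP interrupted by β-globin IVS2-654 intron, seeded overnight in Opti-MEM/2% FCS, then treated 2 days at 37 °C. Restored splicing read as total peak GFP intensity per well by laser scanning cytometry (488 nm excitation, 500–520 nm emission); 500 nM antisense PNA as control.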

Assay [3] is described as follows: Confirmation and Secondary Assay for Modulators of Hemoglobin Beta Chain Splicing at IVS2 705 locus (AID 930).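 Also: HeLa cells stably expressing the EGFP-705 splicing reporter; GFP fluorescence per well restored by corrected splicing of the IVS2-705 intron in EGFP; % of control where 0% means no effect.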 An outline of the steps: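 Secondary splice-site specificity test uses HeLa expressing CMV-driven EGFP interrupted by IVS2-705; cells were treated 2 days at 37C with 500 nM antisense PNA as positive control.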
Assay [4] is described as follows: qHTS Assay for Lipid Storage Modulators (AID 1519; calls by dose curve; as to activity change, negative = inhibition: % is scaled to controls: 0 for no effect and ±100 for the full control effect). To be noted: Drosophila S3 cells, BODIPY lipid droplet/cell ratio, laser cytometry, cells loaded with oleic acid; for activity change, negative = inhibition: at 57.5 µM (top of the series). An outline of the steps:
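Cells seeded at 5,000 per well were treated with compounds over a concentration series and loaded with oleic acid (400 uM, as added). Lipid droplet fluorescence (488 nm excitation, 500-530 nm channel) was read by laser-scanning cytometry and normalized to 20 uM Triacsin C.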

For assay [5], the target named is Ubiquitin carboxyl-terminal hydrolase 1 (Homo sapiens) (UniProt O94782). The assay is described as follows: Inhibitors of USP1/UAF1: Pilot qHTS (AID 504865). Also: nearly all actives have a fitted effect of over 35% in size. Also: potency is read from the fitted curve at half-maximal effect.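 As to activity change, negative = inhibition: rhodamine fluorescence freed from ubiquitin-rhodamine substrate followed over time; top concentration of the series differs between compounds; % is scaled to controls: 0 for no effect and ±100 for the full control effect.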 An outline of the steps: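 USP1/UAF1 complex at 1 nM preincubated 15 min at room temperature with compound, then Ub-Rho substrate added at 150 nM final. Fluorescence (480/540 nm) read kinetically in 50 mM HEPES pH 7.8, 0.5 mM EDTA, 1 mM TCEP, 0.1 mg/ml BSA, 0.01% Tween-20.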
Chain of Ubiquitin carboxyl-terminal hydrolase 1 (Homo sapiens) (O94782 whole entry, looked up): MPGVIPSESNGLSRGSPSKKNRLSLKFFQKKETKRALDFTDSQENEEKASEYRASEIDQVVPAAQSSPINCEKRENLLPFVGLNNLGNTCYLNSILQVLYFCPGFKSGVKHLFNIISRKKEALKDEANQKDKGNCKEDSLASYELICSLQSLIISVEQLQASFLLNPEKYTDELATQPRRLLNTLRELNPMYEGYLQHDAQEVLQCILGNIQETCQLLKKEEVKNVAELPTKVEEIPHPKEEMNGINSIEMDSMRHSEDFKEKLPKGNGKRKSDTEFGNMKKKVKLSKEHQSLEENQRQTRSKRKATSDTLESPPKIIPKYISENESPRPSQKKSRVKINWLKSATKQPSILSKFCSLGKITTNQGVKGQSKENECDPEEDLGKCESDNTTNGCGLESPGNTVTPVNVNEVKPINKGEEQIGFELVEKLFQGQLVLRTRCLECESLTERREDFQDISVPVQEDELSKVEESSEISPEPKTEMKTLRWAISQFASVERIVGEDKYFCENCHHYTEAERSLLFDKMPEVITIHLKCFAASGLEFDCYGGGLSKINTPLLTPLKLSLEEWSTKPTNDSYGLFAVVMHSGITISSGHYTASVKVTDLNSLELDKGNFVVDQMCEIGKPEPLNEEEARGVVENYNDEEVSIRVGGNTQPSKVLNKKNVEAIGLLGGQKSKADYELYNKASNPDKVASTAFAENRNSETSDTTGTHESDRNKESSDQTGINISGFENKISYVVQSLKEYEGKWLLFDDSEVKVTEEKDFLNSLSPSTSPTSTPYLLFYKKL
(In qHTS, concentration-response curves come from the screen itself.)

The target in assay [6] is Rap guanine nucleotide exchange factor 3 (Homo sapiens) (UniProt O95398). The experiment in a line: Confirmatory qHTS for agonist of cAMP-regulated guanine nucleotide exchange factor 3 (EPAC1) (AID 1645881).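 Also: EPAC1 catalysed release of BODIPY-GDP from Rap1B seen as fluorescence loss; 100% = effect of cAMP agonist control; nearly all actives have a fitted effect of over 75% in size.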
Chain of Rap guanine nucleotide exchange factor 3 (Homo sapiens) (O95398 whole entry, looked up): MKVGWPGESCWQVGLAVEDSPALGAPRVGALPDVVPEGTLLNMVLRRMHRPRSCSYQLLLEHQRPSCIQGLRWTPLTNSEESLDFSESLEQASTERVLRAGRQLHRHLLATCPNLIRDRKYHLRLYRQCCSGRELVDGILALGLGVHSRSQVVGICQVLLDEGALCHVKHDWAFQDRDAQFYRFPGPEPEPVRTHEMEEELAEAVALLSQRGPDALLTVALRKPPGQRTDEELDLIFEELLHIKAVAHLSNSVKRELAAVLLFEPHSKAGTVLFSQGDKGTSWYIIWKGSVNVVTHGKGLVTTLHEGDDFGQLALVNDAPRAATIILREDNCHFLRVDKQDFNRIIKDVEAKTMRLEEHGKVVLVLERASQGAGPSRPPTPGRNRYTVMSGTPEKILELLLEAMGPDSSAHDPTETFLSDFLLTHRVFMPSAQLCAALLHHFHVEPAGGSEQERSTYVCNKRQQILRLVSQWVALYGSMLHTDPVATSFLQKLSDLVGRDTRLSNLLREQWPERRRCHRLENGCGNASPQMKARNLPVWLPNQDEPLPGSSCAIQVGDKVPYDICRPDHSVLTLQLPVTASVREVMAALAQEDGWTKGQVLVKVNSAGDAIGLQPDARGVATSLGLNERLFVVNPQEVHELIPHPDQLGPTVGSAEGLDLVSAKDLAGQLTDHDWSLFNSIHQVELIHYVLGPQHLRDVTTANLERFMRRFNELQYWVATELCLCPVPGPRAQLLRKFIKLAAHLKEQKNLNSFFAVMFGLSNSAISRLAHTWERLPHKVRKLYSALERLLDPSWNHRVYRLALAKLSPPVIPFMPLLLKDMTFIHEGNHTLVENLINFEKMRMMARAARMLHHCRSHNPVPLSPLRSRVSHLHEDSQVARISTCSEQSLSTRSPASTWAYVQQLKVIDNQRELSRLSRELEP
Assay [7] has as its target Rap guanine nucleotide exchange factor 4 (Homo sapiens) (UniProt Q8WZA2). The assay is described as follows: Confirmatory qHTS for agonist of cAMP-regulated guanine nucleotide exchange factor 4 (EPAC2) (AID 1645884).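 Also: nucleotide exchange releases bodipy-GDP from Rap1 and this lowers its fluorescence; % is scaled to controls: 0 for no effect and ±100 for the full control effect; nearly all actives have a fitted effect of over 65% in size.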
Assay [8] shares this target. The experiment in a line: Confirmatory qHTS for antagonist of cAMP-regulated guanine nucleotide exchange factor 4 (EPAC2) (AID 1645885). Also: nearly all actives have a fitted effect of over 25% in size. Also: potency is read from the fitted curve at half-maximal effect. As to activity change, negative = inhibition: % is scaled to controls: 0 for no effect and ±100 for the full control effect.
For assay [9], the target named is Cytochrome P450 3A4 (Homo sapiens) (UniProt P08684). The experiment in a line: qHTS Assay for Inhibitors and Substrates of Cytochrome P450 3A4 (AID 884). Also: nearly all actives have a fitted effect of over 50% in size. Also: potency is read from the fitted curve at half-maximal effect. As to activity change, negative = inhibition: % is scaled to controls: 0 for no effect and ±100 for the full control effect. An outline of the steps:
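Luminescent readout of luciferin produced by CYP3A4 (20 nM) dealkylation of Luciferin-PPXE, 25 uM (its KM). NADPH-driven reaction ran 60 min at RT after 10 min compound preincubation; data scaled to 57 uM ketoconazole as 100% inhibition.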

For assay [10], the target named is Rap guanine nucleotide exchange factor 3 (Homo sapiens) (UniProt O95398). The experiment in a line: Confirmatory qHTS for antagonist of cAMP-regulated guanine nucleotide exchange factor 3 (EPAC1) (AID 1645880). Also: nearly all actives have a fitted effect of over 55% in size. Also: potency is read from the fitted curve at half-maximal effect. An outline of the steps: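 Released BODIPY-GDP fluoresces less than Rap1-bound BODIPY-GDP; the signal is followed at 480/540 nm at 5-min intervals over 30 min, after 5 min at room temperature. Reactions contain 100 nM EPAC1, 250 nM RAP1B-BODIPY-GDP and 50 uM GDP; results are normalized to ATA and DMSO.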

[11] abbreviates: measured here: cell count channel max response.
The mark [12] stands for this setting: measured here: lipid channel max response.

Chain of Rap guanine nucleotide exchange factor 4 (Homo sapiens) (Q8WZA2 whole entry, looked up): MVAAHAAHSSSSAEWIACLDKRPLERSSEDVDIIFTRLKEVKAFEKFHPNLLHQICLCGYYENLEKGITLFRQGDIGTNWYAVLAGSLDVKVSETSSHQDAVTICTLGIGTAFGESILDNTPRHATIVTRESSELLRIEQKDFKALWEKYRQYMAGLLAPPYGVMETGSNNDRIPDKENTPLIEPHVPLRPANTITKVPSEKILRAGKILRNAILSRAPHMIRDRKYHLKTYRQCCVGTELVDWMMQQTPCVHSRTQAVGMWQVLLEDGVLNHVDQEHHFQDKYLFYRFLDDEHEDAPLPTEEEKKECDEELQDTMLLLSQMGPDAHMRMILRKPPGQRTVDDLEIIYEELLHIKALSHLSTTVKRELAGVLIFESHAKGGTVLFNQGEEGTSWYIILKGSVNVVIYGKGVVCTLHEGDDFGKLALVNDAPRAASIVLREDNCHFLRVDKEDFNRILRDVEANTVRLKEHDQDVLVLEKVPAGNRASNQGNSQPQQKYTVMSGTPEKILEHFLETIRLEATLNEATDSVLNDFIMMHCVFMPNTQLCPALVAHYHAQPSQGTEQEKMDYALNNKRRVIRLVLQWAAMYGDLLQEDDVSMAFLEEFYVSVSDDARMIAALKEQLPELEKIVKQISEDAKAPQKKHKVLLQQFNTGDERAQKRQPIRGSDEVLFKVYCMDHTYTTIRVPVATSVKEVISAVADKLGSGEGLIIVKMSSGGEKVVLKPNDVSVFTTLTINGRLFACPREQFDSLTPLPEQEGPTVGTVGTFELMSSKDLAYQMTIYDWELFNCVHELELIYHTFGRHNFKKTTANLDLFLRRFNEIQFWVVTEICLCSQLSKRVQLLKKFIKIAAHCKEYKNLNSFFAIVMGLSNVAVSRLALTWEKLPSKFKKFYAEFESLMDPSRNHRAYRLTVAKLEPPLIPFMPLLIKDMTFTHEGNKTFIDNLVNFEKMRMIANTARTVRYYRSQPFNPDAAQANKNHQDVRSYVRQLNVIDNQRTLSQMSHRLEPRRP
Chain of Cytochrome P450 3A4 (Homo sapiens) (P08684 whole entry, looked up): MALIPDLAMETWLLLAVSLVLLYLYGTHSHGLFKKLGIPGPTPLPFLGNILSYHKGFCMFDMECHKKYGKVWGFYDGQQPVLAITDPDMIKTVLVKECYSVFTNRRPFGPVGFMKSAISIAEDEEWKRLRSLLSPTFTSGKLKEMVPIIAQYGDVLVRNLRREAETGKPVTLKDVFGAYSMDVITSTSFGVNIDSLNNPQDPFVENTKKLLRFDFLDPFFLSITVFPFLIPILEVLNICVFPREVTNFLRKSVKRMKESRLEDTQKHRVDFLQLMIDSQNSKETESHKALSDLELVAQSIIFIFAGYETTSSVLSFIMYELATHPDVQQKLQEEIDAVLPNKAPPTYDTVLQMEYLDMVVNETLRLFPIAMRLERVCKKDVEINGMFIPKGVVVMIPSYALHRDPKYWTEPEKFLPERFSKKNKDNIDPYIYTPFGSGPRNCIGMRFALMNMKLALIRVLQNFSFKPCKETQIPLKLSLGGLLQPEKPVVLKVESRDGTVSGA

`O=C(O)c1cc(O)c2c(c1)C(=O)c1cc(O)cc(O)c1C2=O`: the Potency entry in assay [1], in [2], in assay [6], in assay [7] and in assay [8] was “inactive” in each case. Besides, the outcome in assay [3] was inactive. In [4], the activity change, negative = inhibition is 8.22% (inactive). Further, the figures for the max response in [4] (setting [11]) and in assay [4] (setting [12]) were 22.4% and 36.4%, respectively. In addition, the Potency in [5] is 56.2 µM (active).

For the compound `C=CC(C1=CC(=O)C(OC)=CC1=O)c1ccccc1` (centres undefined), the results for the Potency in assay [9], in [5] and in assay [8] were 20 µM (active), 56.2 µM (active) and 31.2 µM (active), respectively. Further, the Potency result in [1], in [2], in assay [6] and in [7] was “inactive” throughout. Also, the call in assay [3] was inactive. For the same compound, the activity change, negative = inhibition in [4] was -14.6% (inactive). The max response was -0.41% in assay [4] (setting [11]) and -12.3% in assay [4] (setting [12]).

On to `O=c1cc(-c2ccc(O)c(O)c2)oc2cc(OC3OC(CO)C(O)C(O)C3O)cc(O)c12` (centres undefined), for which the Potency result in [9], in assay [6], in assay [7] and in assay [8] was “inactive” in each case. In addition, in [4], the activity change, negative = inhibition is 7.95% (inactive). The max response in assay [4] (setting [11]) turned out to be 6.89%; in [4] (setting [12]) it was 11.2%. In assay [10], the Potency is 7.03 µM (active).

In the case of `CC1(C)C(O)CC[C@]2(C)C1CC[C@@]1(C)C2C(=O)C=C2[C@@H]3C[C@@](C)(C(=O)O)CC[C@@]3(C)CCC21C` (some centres undefined), the Potency result in assay [1], in assay [2], in assay [10], in assay [6] and in assay [7] was “inactive” in each case. In assay [3], the compound was classed as inactive. Further, in assay [4], the activity change, negative = inhibition was 9.4% (inactive). The max response in assay [4] (setting [11]) stood at 16.2%; in assay [4] (setting [12]), 28.1%. Moreover, in assay [8], the Potency was 4.94 µM (active).

Take `COC(=O)CCCOc1ccc(Cl)cc1Cl`: the Potency entry in [9], in assay [2], in assay [5], in assay [10], in [6] and in [7] was “inactive” each time. The compound was called inactive in [3]. Also, the activity change, negative = inhibition in assay [4] was 5.51% (inactive). Further, the max response in assay [4] (setting [11]) amounted to 14%; in assay [4] (setting [12]), 23%.

Take `COc1cc(C/C=C/c2ccccc2)c(OC)cc1O`: the Potency result in assay [1], in assay [5], in assay [10], in [6], in [7] and in assay [8] was “inactive” in each case. Further, in assay [3], the call was inactive. Besides, in [4], the activity change, negative = inhibition is 1.85% (inactive). Also, the max response in assay [4] (setting [11]) turned out to be 4.35%; in assay [4] (setting [12]) it was 7.15%.

With `CC(=O)OC1CC[C@]2(C)C(CC(OC(C)=O)[C@@]3(C)C4=CC(=O)OC(c5ccoc5)[C@]4(C)CCC23)C1(C)C` (some centres undefined), the Potency entry was “inactive and 2.51 µM (active)” in assay [9]; 6.31 µM (active) and inactive in [1]. Moreover, the Potency entry in assay [2], in assay [10], in assay [6] and in assay [7] was “inactive” each time. In addition, the compound was classed as inactive in assay [3]. In addition, in [4], the activity change, negative = inhibition is -24.5% (inactive) and -12.6% (inactive) and 0.61% (inactive). Moreover, the max response in assay [4] (setting [11]) was 6.99% and 9.73% and 16%; in assay [4] (setting [12]), -14.8% and -4.52% and 18.3%.

As for `COc1ccc2c(c1)OCC(Cc1ccc(OC)c(OC(C)=O)c1)C2=O` (centres undefined), the Potency result in [1], in [2], in [10], in assay [6] and in [7] was “inactive” in each case. In assay [3], the compound was called inactive. The activity change, negative = inhibition in assay [4] was 2.81% (inactive). Besides, the max response in assay [4] (setting [11]) is 1.86%; in assay [4] (setting [12]) it was -2.44%.

For the compound `O=c1c(O)c(-c2ccc(O)c(O)c2)oc2c(OC3OC(CO)C(O)C(O)C3O)c(O)cc(O)c12` (centres undefined), the Potency entry in assay [1], in assay [2], in [5], in [10], in assay [6] and in assay [7] was “inactive” in each case. Further, the Potency result in [8] was “inactive”. Further, in assay [3], the outcome was inactive. For the same compound, in [4], the activity change, negative = inhibition was 0.918% (inactive). The max response in assay [4] (setting [11]) is -2.75%; in assay [4] (setting [12]), 7.27%.
